Laboratory results reported in PubChem BioAssay (NCI).
Compounds without any hit were thinned out: in the full panel of roughly 83,000, 20% have a hit.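 Percent growth is the endpoint: 0 to 100 indicates growth inhibition (40 means 60% inhibition), 0 means no net growth, and negative values indicate cell death.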

How the values were obtained:
Experiment in all cases: NCI-60 one-dose screen, 48 h (100 = growth as untreated, 0 = no growth, -100 = all killed)
Settings in all cases: 10 µM unless noted; active means growth percent below 10; inactive means the rest
DU-145 prostate = tested on: DU-145 prostate
K-562 leukemia = tested on: K-562 leukemia
MALME-3M melanoma = tested on: MALME-3M melanoma
MDA-MB-231 breast = tested on: MDA-MB-231 breast
SF-268 CNS = tested on: SF-268 CNS
SF-295 CNS = tested on: SF-295 CNS
SF-539 CNS = tested on: SF-539 CNS
UACC-257 melanoma = tested on: UACC-257 melanoma
M14 melanoma = tested on: M14 melanoma

Measured: growth

COc1ccc(-c2nc(SCC(C)C)nc(N/N=C(/C)c3ccc(OC)c(OC)c3)c2C#N)cc1
inactive: DU-145 prostate 87.7% | K-562 leukemia 69.5% | MALME-3M melanoma 88.9% | MDA-MB-231 breast 74.5% | SF-268 CNS 79.1% | SF-295 CNS 92.8% | SF-539 CNS 80.9% | UACC-257 melanoma 105% | M14 melanoma 94%

NC(=O)c1ncn(C2OC(CO)C(O)C2O)n1 (configuration not stated)
inactive: DU-145 prostate 85.1% | K-562 leukemia 61.1% | MALME-3M melanoma 93.8% | MDA-MB-231 breast 103% | SF-268 CNS 98% | SF-295 CNS 99.9% | SF-539 CNS 97.6% | UACC-257 melanoma 97.7% | M14 melanoma 92.8%

CC(=O)Nc1ccc(S(=O)(=O)NC2CCCCC2)cc1
inactive: DU-145 prostate 113% | K-562 leukemia 100% | MALME-3M melanoma 98.1% | MDA-MB-231 breast 97.3% | SF-268 CNS 104% | SF-295 CNS 96.4% | SF-539 CNS 103% | UACC-257 melanoma 95.8% | M14 melanoma 101%
